This is part of a sample that, as a whole, favours compounds with a hit. Of some 79,000 tested, about 15% had one in any assay. Unmarked numbers belong to inactive results. Active and inactive are the calls of the source. No stated cut-off is given here; in the data, active means growth inhibition above about 70%; inactive means the rest.
Tests used:
[1] = NCI Yeast Anticancer Drug Screen. Data for the rad50 strain (AID 155);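 further: 0% = growth of vehicle-only cultures of the same strain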; details: S. cerevisiae rad50 strain growth inhibition; at 50.0 µM; stronger effect = higher value
Method in brief: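 Genetically altered yeast (DNA repair pathway); compound treatment; growth inhibition vs vehicle ctrl.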

[2] = NCI Yeast Anticancer Drug Screen. Data for the mec2-1 strain (AID 157); details: S. cerevisiae mec2-1 strain, at 50.0 µM, stronger effect = higher value
Method in brief: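 Compounds were applied to mec2-1 yeast cells. Their growth was then compared with that of vehicle-treated cultures to give growth inhibition.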

[3] = NCI Yeast Anticancer Drug Screen. Data for the sgs1 mgt1 strain (AID 161);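 further: 0% = growth of cultures given vehicle only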; details: S. cerevisiae sgs1 mgt1 strain, at 50.0 µM, stronger effect = higher value
Method in brief: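 Compounds are added to genetically altered yeast, and growth is compared with cultures given vehicle alone to give percent inhibition.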

[4] = NCI Yeast Anticancer Drug Screen. Data for the cln2 rad14 strain (AID 165);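 further: 0% = growth equal to vehicle treated cultures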; details: S. cerevisiae cln2 rad14 strain, at 50.0 µM, stronger effect = higher value
Method in brief: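 Strain: cln2 rad14 yeast, altered in cell cycle control and DNA damage repair. Read-out: growth inhibition vs vehicle.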

[5] = NCI Yeast Anticancer Drug Screen. Data for the bub3 strain (AID 167); details: S. cerevisiae bub3 mutant strain, at 50.0 µM, stronger effect = higher value
Method in brief: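 Yeast carrying a defined mutation is treated with each compound, and growth is compared with that of vehicle-exposed cells to give inhibition.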

[6] = NCI Yeast Anticancer Drug Screen. Data for the mlh1 rad18 strain (AID 175); details: S. cerevisiae mlh1 rad18 strain growth inhibition; at 50.0 µM; stronger effect = higher value
Method in brief: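 A repair-deficient yeast strain is exposed to test compound, and growth is scored relative to vehicle-treated controls.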

| Structure (SMILES) | growth inhibition [1] | growth inhibition [2] | growth inhibition [3] | growth inhibition [4] | growth inhibition [5] | growth inhibition [6] |
| --- | --- | --- | --- | --- | --- | --- |
| O=c1[nH]c2c(c(=O)[nH]1)SSC2 | -24.4% | -12.8% | -39.4% | -7.7% | -28.4% | -10.1% |
| CCN(CC)c1nc(N(C)C)nc(N(C)C)n1 | -9% | -4.3% | 2.15% | -7.25% | 18.7% | 7% |
| CCOC(=O)C(CCCCS(=O)(=O)O)C(=O)OCC | -12.3% | -9.35% | -18.9% | -35% | -5.25% | 11.2% |
| CCN=C1SCCCS1 | -8.8% | -22.8% | -13.4% | -19.5% | -15.9% | -14.8% |
| CN(C)CCNC(=O)c1ccc2nc3c(nc2c1)C(=O)c1ccccc1-3 | -9.4% | -2.85% | 31.3% | 36.8% | 3.6% | 15.9% |
| CCOc1ccc(C2=NNC(=O)CC2)cc1 | 26% | -8.55% | -9.15% | 14.3% | 13.9% | 17.6% |
| O=C(O)C1=C(C(=O)Nc2ccc(NC(=O)C3=C(C(=O)O)C4C=CC3C4)cc2)C2C=CC1C2 | -0.75% | -0.35% | -6.3% | -28.4% | 0.25% | 9.95% |
| CS(=O)(=O)Cc1cc(-c2ccccc2)no1 | 15.1% | 28.1% | 8.7% | -3.4% | 7.75% | 9.85% |
| CCCCCCCC/C=C\CCCCCCCC(=O)NCCN(CC)CC | 98.7% (active) | 99.3% (active) | 99.3% (active) | 96.8% (active) | 98.7% (active) | 98.8% (active) |
| CCC(CC)C(=O)OCCCc1ccccc1 | 3.95% | -0.05% | 10.4% | -7.4% | 11.9% | 4.4% |
| Cc1ccc2sc3cc(=O)cc(C)c-3nc2c1 | 14.7% | 0.7% | -15.1% | 8.35% | 38.4% | 25.4% |
| CCC(O)(c1ccccc1)C(OC)c1ccccc1 (configuration not stated) | 15.3% | 5.35% | 14.5% | 7.25% | -0.35% | 21.1% |
| O=c1[nH]c(-c2ccccc2)c(-c2ccccc2)nc1Cl | 6.35% | 1.8% | 6.5% | -11.7% | -19.1% | 18.1% |
| COc1cccc(N2C(=O)C3c4[nH]c5ccc(C)cc5c4C4CCC(C(C)(C)C)CC4C3C2=O)c1 (configuration not stated) | 12.7% | -20.1% | 13% | 2.55% | 1.4% | -5.55% |
| CSc1ccc2c(cc1=O)[C@@H](NC(C)=O)CCc1cc(O)c(O)c(O)c1-2 | 7.1% | 12.3% | 18.1% | 4.85% | 17.4% | 22.8% |
| CCCCCC(=O)OCCOC | -3.4% | -15.2% | -8.45% | -46% | -38.1% | -13.7% |
| CCOC(=O)c1cccc(N)c1 | -9.6% | -22.2% | -25% | -6.35% | -12.5% | -6.8% |
| Cn1c(O)c(C=Nc2ccccc2Cl)c(=O)n(C)c1=O | -11.1% | -4.65% | -9.7% | -38.6% | 0.55% | -28.4% |
| COCn1c(C)c(C)c2c(=O)oc(=O)[nH]c21 | -23.2% | 17.7% | -30.6% | -11.3% | 16.6% | -25.5% |
| O=c1nc(-c2ccccc2)cc(Cc2ccc3ccccc3n2)[nH]1 | 30.1% | 25.8% | 26.1% | -29.8% | 47% | 28.9% |
| Nc1nc(-c2ccccc2)c(N=Nc2cccc(Cl)c2)s1 | -10.7% | -4% | -11.4% | -48% | -2% | -10.8% |

| Structure (SMILES) | growth inhibition [1] | growth inhibition [2] | growth inhibition [3] | growth inhibition [4] | growth inhibition [5] | growth inhibition [6] |
| --- | --- | --- | --- | --- | --- | --- |
| O=C(COC(=O)c1ccccc1Br)c1ccc(-c2ccccc2)cc1 | 33.6% | 20.8% | 31.6% | 31.4% | 0.7% | 23.2% |
| c1ccc(-c2ccc(C(=C(c3ccc(-c4ccccc4)cc3)c3ccc(-c4ccccc4)cc3)c3ccc(-c4ccccc4)cc3)cc2)cc1 | 1.1% | -0.85% | -9.9% | -4.15% | -4.7% | -12.6% |
| CC(=O)OCC#Cc1ccccc1 | -10.9% | -14.1% | -0.2% | -17.6% | 19.4% | -1.2% |
| CCCCn1cnc2c(SSc3ncnc4c3ncn4CCCC)ncnc21 | -11.6% | -11.3% | 5.1% | 12% | 22.4% | 75.7% (active) |
| CC(=O)N1CCN(c2ccccc2Cl)CC1 | -10% | -17.2% | -18.4% | -3.45% | -10.6% | -22.7% |
| COC1OC(CO)C(OC(C)=O)C(OC(C)=O)C1OC(C)=O (configuration not stated) | -2.05% | 16.5% | 2.9% | -14.5% | 12.6% | 1.8% |
| COc1ccc2c(c1)C1CCCCC1SCC2=O (configuration not stated) | 1% | 7.4% | -1.9% | -10.9% | 15.8% | -15.3% |
| O=C1OC(C(=O)O)Cc2ccccc21 (configuration not stated) | -16.1% | -15.2% | -3.15% | -5.1% | -2.3% | -13.3% |
| COc1ccccc1C(CC(=O)c1ccccc1)Sc1ccccc1N (configuration not stated) | 26.9% | 33.9% | 38.8% | 4.1% | 26.4% | 12.3% |
| CCC(C)(CCC(C)C)c1ccncc1 (configuration not stated) | -3.45% | 9.3% | -0.05% | -8.45% | -0.75% | 3.05% |
| CN(c1cn(C2CC[C@@H](CO)O2)c(=O)[nH]c1=O)C1CCCCC1 (some centres not stated) | -35.8% | -13.4% | -58.4% | -6% | 5.35% | -41.5% |
| O=C(O)c1cccc(S(=O)(=O)NN2C(=O)CSC2c2ccccc2)c1 (configuration not stated) | -22.4% | -18.5% | 5.55% | 4.45% | 3.7% | -11.3% |
| O=C1/C(=C/c2ccc(Br)cc2)CCC/C1=C\c1ccc(Br)cc1 | 24.2% | 13% | 0.25% | -15.8% | -11.9% | 13.9% |
| COc1ccc(CC(N)C(=O)NC2C(CO)OC(n3cnc4c(N)ncnc43)C2O)cc1 (configuration not stated) | 5.65% | -28.6% | -1.6% | -74.3% | -0.25% | -12.8% |
| CC12CCC(O)CC1=CCC1C2CCC2(C)C(C(=O)O)=CCC12 (configuration not stated) | 1.3% | 46.5% | 29.6% | 21.8% | 49.1% | 34.5% |
| CC(=O)Nc1ccc(/C=N/Nc2nc3ccccc3s2)cc1 | -10.3% | -11% | -5% | -50.4% | 1.9% | 31.1% |
| CNCC(OCCc1ccccc1)c1ccc(O)c(O)c1 (configuration not stated) | 5.85% | -1.9% | 36% | -0.95% | -12.6% | 21.4% |
| COc1cccc2cc(C(C)=O)c(=O)oc12 | 8.65% | -5.35% | 1.6% | 3% | 9.05% | 2.85% |
| CCN(CC)CCOc1ccc(C)c2c1C(=O)CC2 | -27.6% | -9.2% | -8.45% | -8.7% | 21.4% | -23.6% |
| c1ncncn1 | 7.5% | 5.95% | 10.1% | 3.05% | 5.25% | -7.85% |
| Cc1ccc([N+](=O)[O-])c(N)n1 | 3.25% | -5.65% | -2.45% | 2.3% | 3.8% | 1.3% |

Source: PubChem BioAssay (NCI)
